The source made the active and inactive calls.
Assays:
[1] = binders of probe aFSTL3 on microarray, primary screen, stem cell growth factor project, biochemical, small-molecule microarray, fluorescence 635/667 (AID 1064); details: higher = more signal;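 also: measures binding of the biotinylated anti-FSTL3 antibody to printed compounds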
[2] = binders from COS7 lysate, DM2A8 probe, primary screen, torsin A project, cell lysate, small-molecule microarray, fluorescence 635/667 (AID 1065); details: higher = more signal, COS7 lysate expressing mutant human TOR1A
[3] = binders of probe aFGF2 on microarray, primary screen, stem cell growth factor project, biochemical, small-molecule microarray, fluorescence 635/667 (AID 1067); details: higher = more signal;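 also: measures binding of biotinylated aFGF2 protein to printed compounds on slides; z-score merges feature fluorescence and signal-to-noise across triplicate slides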
[4] = binders of probe aFGF10 on microarray, primary screen, stem cell growth factor project, biochemical, small-molecule microarray, fluorescence 635/667 (AID 1071); details: higher = more signal;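 also: score merges 667 nm spot intensity and signal to noise from triplicate slides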
[5] = target: Neurogenic locus notch homolog protein 2 (Homo sapiens) (UniProt Q04721); assay: Notch2 binders on small-molecule microarrays, primary screen, biochemical, small-molecule microarray, 635 nm fluorescence, stem cell growth factors (AID 1073); details: Notch2 binding, higher = more signal
[6] = target: Pro-neuregulin-1, membrane-bound isoform (Homo sapiens) (UniProt Q02297); assay: NRG1 binders on small-molecule microarrays, primary screen, psychiatric disease protein project, biochemical, small-molecule microarray, fluorescence 635/667 (AID 1075); details: NRG1 binding, 635 nm fluorescence, higher = more signal;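 also: score combines 667 nm spot fluorescence with signal to noise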
[7] = system: Neuregulin-1 EGF-like domain; assay: binders of neuregulin-1 EGF-like domain, primary screen, biochemical, small-molecule microarray, 635 nm fluorescence (AID 1081); details: small-molecule microarray binding, higher = more signal;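 also: binding of the protein to compounds printed on small-molecule microarray slides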
[8] = FRG1 promoter luciferase signal modulators, primary screen, FRG1 inhibition for FSHD, cell-based, C2C12 myotubes, firefly/Renilla luciferase, luminescence (AID 1084); details: higher = more signal, called active from +8 up or from −8 down
[9] = binders of probe aFST on microarray, primary screen, stem cell growth factor project, biochemical, small-molecule microarray, fluorescence 635/667 (AID 1086); details: higher = more signal;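 also: score merges 667 nm fluorescence with signal-to-noise of each printed compound spot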
[10] = binders of probe aHhip on microarray, primary screen, stem cell growth factor project, biochemical, small-molecule microarray, fluorescence 635/667 (AID 1087); details: higher = more signal;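 also: score merges spot fluorescence at 667nm with spot signal to noise ratio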

Sequence of Pro-neuregulin-1, membrane-bound isoform (Homo sapiens) (Q02297 whole entry, looked up, the tested form may be a part, canonical isoform): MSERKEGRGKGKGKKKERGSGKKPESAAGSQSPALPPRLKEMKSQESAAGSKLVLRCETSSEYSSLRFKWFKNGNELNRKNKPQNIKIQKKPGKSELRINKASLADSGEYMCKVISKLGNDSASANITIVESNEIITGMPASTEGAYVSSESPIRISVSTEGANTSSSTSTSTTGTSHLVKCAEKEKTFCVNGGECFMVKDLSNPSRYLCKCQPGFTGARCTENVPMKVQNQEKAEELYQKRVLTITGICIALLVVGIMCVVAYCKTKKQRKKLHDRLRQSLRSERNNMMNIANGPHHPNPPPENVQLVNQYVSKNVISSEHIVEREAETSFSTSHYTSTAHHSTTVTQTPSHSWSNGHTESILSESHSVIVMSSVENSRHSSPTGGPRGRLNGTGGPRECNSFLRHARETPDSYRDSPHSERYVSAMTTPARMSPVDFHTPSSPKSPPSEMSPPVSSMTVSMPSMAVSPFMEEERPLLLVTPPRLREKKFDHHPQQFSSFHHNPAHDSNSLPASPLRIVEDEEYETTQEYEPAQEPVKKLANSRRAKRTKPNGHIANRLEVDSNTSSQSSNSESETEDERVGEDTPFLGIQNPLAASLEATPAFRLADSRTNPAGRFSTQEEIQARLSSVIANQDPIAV
Sequence of Neurogenic locus notch homolog protein 2 (Homo sapiens) (Q04721 whole entry, looked up, canonical isoform): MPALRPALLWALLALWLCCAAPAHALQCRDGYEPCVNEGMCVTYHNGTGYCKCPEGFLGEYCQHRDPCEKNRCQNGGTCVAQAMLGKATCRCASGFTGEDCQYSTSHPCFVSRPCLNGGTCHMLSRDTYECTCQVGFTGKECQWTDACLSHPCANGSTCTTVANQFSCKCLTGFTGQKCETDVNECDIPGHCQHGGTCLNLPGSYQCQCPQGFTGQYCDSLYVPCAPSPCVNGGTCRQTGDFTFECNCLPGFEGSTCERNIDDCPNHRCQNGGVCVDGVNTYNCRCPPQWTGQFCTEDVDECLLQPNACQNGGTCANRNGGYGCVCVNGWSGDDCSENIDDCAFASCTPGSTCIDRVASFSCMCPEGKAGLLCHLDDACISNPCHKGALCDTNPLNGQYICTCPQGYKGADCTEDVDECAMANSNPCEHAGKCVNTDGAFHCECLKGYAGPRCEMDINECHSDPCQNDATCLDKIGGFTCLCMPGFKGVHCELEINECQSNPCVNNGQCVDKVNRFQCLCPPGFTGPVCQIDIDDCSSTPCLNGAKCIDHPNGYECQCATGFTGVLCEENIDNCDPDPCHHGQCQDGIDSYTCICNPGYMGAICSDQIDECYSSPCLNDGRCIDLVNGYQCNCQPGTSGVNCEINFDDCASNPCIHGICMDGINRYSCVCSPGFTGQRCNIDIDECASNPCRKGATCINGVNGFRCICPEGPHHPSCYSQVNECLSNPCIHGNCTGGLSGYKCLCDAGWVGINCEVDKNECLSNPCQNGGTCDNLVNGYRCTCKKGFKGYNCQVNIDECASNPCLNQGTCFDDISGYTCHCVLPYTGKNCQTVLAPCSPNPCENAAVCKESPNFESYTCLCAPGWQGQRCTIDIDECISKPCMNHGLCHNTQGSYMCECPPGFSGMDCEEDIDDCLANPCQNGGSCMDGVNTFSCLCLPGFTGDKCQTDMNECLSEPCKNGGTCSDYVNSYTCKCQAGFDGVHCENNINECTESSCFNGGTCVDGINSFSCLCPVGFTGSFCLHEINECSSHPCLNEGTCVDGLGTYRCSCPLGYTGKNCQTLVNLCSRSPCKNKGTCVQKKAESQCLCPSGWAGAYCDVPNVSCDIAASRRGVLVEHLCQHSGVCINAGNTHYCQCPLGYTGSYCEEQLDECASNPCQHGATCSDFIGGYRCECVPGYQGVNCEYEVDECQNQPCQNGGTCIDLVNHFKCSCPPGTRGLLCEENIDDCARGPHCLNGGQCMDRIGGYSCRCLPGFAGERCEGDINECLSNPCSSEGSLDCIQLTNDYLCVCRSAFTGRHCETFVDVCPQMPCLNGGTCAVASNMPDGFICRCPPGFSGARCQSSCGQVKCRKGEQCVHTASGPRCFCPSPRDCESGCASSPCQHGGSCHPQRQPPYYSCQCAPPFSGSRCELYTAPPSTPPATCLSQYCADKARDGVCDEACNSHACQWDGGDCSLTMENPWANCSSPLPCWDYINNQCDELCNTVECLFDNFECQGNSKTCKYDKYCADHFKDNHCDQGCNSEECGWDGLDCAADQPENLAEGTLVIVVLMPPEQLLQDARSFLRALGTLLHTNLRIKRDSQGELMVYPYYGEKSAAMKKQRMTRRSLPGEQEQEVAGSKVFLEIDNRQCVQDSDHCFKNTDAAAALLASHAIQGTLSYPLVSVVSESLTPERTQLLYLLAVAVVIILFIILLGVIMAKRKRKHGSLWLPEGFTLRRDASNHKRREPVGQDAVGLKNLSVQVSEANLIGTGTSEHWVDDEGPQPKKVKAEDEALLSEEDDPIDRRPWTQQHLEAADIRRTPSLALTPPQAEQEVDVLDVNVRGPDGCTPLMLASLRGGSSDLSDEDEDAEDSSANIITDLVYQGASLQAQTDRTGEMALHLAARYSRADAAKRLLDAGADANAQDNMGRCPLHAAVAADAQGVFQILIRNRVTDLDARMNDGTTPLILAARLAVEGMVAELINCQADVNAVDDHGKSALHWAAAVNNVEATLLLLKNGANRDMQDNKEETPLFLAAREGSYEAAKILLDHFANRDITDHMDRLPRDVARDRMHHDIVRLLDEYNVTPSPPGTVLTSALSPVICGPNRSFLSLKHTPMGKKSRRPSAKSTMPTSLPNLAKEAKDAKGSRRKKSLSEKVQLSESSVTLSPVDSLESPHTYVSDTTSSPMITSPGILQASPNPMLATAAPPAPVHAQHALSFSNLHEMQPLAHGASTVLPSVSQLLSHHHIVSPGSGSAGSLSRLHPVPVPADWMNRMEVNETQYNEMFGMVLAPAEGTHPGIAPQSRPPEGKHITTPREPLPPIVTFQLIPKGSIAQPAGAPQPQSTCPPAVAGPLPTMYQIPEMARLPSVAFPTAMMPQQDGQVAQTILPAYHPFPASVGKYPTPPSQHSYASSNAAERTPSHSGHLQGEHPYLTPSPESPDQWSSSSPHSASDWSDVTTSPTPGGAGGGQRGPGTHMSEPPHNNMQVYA

Structure (SMILES) | composite z-score [1] | composite z-score [2] | composite z-score [3] | composite z-score [4] | composite z-score [5] | composite z-score [6] | composite z-score [7] | z-score [8] | composite z-score [9] | composite z-score [10]
CCc1cc2c(nc1CC)CCN(CCC(C)=NO[C@H](C)c1cn([C@H](CO)Cc3ccccc3)nn1)C2 | 0.111 | 0.985 | -0.0154 | 0.0116 | -0.0913 | 0.107 | 0.595 | 0.834 (inactive) | -0.129 | -0.249
O=C1CCCC=C1C(O)CCOC(c1ccccc1)(c1ccccc1)c1ccccc1 (stereo not given) | -0.282 | 0.422 | -0.144 | 0.0954 | -0.0617 | -0.229 | -0.132 | -0.0611 (inactive) | -0.405 | -0.069
CCOC(=O)[C@H](CC(C)C)NC(=O)CCC1CC(OC(=O)NCc2cccc3ccccc23)CC2(CCCC(COC(=O)NCCC(C)C)O2)O1 (stereo not given in full) | -0.403 | 0.141 | -0.0547 | 0.176 | 0.193 | -0.0205 | 0.602 | 0.164 (inactive) | -0.128 | 0.003
CC[C@@H](c1ccccc1)n1c(=O)n2n(c1=O)[C@H]1[C@H](O)[C@@H]3O[C@@H]3C(=NOC[C@@H](O)COCc3ccco3)[C@H]1CC2 | -0.437 | 0.615 | -0.116 | 0.25 | -1.17 | -0.552 | 0.727 | 0.0269 (inactive) | -0.113 | -0.741
CC(C)=CCCC(C)=CCON=C1C[C@@H](O)[C@@H](O)[C@@H]2[C@@H]3C(=O)N(C(C)(C)C)C(=O)[C@@H]3CC[C@@H]12 | 0.0454 | 0.113 | -0.0473 | 0.257 | 0.0729 | -0.0925 | 0.184 | -0.519 (inactive) | 0.13 | -0.191
C[C@@H]1CC[C@H]2C(=O)O[C@@H](COc3ccc(C(C)(C)C)cc3)CN2[C@@H]1c1ccc(Br)cc1 | -0.368 | -0.257 | -0.162 | -0.249 | -0.538 | -0.0758 | -0.976 | 1.03 (inactive) | -0.217 | -0.134
COc1cccc([C@H]2Oc3ccc(OC)cc3C(=NOC[C@@H](O)[C@H]3O[C@@H]4OC(C)(C)O[C@@H]4[C@H]3O)[C@@H]2O)c1 | -0.117 | 0.146 | -0.0533 | 0.289 | 0.533 | -0.242 | 0.54 | 5.07 (inactive) | 0.149 | -0.194
C[C@@H](c1ccccc1)N1C(=O)[C@H]2[C@H]3[C@H](O)[C@H](O)CC(=NO[C@@H]4O[C@H](CO)[C@@H](O)[C@H](O)[C@H]4O)[C@H]3CC[C@H]2C1=O | -0.528 | -0.0577 | -0.0291 | 0.303 | 0.473 | 0.0437 | 0.343 | -0.412 (inactive) | 0.0934 | -0.0383
CC(C)=NO[C@H](C)c1cn([C@H](CO)Cc2ccccc2)nn1 | -0.125 | 0.364 | -0.0737 | -0.116 | 0.0781 | 0.274 | 0.316 | -0.266 (inactive) | 0.0676 | 0.0972
O=C(NN=C1C[C@@H](O)[C@@H](O)[C@@H]2[C@@H]3C(=O)N(C4CCCCC4)C(=O)[C@@H]3CC[C@H]12)OCc1ccccc1 | 1.01 | 0.553 | 0.0679 | 0.0977 | 1.1 | -0.131 | -0.287 | -0.242 (inactive) | 0.324 | -0.558
O=C1[C@H]2[C@H]3[C@H](O)[C@H](O)CC(=NOCc4ccccc4)[C@@H]3CC[C@H]2C(=O)N1C[C@@H]1CCCO1 | -0.278 | -0.22 | -0.116 | -0.125 | 0.176 | 0.0461 | -0.288 | 1.36 (inactive) | 0.271 | -0.27
CO[C@H]1COC(=O)CC=C[C@H](C)[C@@H](OC)COC(=O)[C@@H](C)NC(=O)CC=C[C@@H]1C | -0.548 | 1.9 | -0.177 | 0.0365 | -0.411 | -0.255 | 0.515 | 0.447 (inactive) | -0.251 | -0.196
CCCNC(=O)OC[C@H]1O[C@H](CCON=C(C)CCN2CCc3nc(CC)c(CC)cc3C2)C=C[C@@H]1Oc1ccc(OC)cc1 | -0.343 | 1.59 | -0.129 | -0.0187 | 0.0329 | 0.51 | 0.428 | 0.31 (inactive) | -0.0665 | 0.5

From PubChem BioAssay
